# Laboratory results from PubChem BioAssay AID624040 (The Scripps Research Institute Molecular Screening Center, 2012).
# Hit rate of the full screen: of about 360,000 compounds, about 2,100 (0.58%) were called active. The full list was thinned out, with actives kept by preference. Values without a mark were called inactive.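 The calls were made as follows: active = inhibition above a per-plate cutoff, the mean of that plate's test compounds plus 3 SD (cut at about 27% in these data); inactive = the rest.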
# Target: Muscarinic acetylcholine receptor M5 (Homo sapiens) (UniProt P08912)
# Experiment: CHRM5 blockers of acetylcholine calcium response – CHO cells, Fluo-8 calcium fluorescence, primary screen (AID 624040);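 also: 0% = acetylcholine EC80 with DMSO and 100% = DMSO without agonist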
# Settings: CHO-hM5 cells, ACh EC80, at 3 µM, stronger effect = higher value
# Muscarinic acetylcholine receptor M5 (Homo sapiens), sequence (P08912 whole entry, looked up): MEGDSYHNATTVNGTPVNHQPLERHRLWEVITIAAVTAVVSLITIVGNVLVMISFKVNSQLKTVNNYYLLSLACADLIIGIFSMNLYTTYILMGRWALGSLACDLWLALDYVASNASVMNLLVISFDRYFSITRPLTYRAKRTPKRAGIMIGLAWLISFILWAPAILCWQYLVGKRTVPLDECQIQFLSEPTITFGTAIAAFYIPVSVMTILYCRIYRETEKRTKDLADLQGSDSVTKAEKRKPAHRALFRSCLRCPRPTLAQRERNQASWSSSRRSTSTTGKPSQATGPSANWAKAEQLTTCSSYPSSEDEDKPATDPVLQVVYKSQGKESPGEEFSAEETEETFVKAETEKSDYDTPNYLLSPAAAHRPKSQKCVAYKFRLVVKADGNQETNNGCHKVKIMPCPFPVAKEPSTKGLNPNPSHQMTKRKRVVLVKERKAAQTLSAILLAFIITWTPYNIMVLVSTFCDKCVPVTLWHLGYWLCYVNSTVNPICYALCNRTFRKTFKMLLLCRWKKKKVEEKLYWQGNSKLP
row,Compound,inhibition
1,Cc1ccc(C(=O)N2CC(=O)Nc3ccc(F)cc3C2c2ccc(F)cc2)cc1 (centres undefined),11.2%
2,CC(=O)N1CCCc2cc(S(=O)(=O)N3CCCC(C(=O)N4CCN(c5cccc(Cl)c5)CC4)C3)ccc21 (centres undefined),39.3% (active)
3,Cc1ccc(S(=O)(=O)NCCC(=O)NC2CCN(Cc3ccccc3)CC2)cc1,6.57%
4,Cc1sc(NC(=O)C2C3CCC(O3)C2C(=O)O)c(C(=O)OC(C)C)c1-c1ccc(Cl)cc1 (centres undefined),-0.97%
5,CC1OC2C(OC1C)N(S(C)(=O)=O)CCN2S(C)(=O)=O (centres undefined),-2.68%
6,CC(C)C(=O)Nc1nnc(Sc2ccc(N(C)C)cc2)s1,-0.86%
7,Cc1cc(C)c(S(=O)(=O)N2CCCC2CNC(=O)c2ccc3c(c2)OCO3)c(C)c1 (centres undefined),10.3%
8,COc1cccc(N(CC(=O)NCc2ccccc2)C(=O)CCC(=O)Nc2nccs2)c1,9.51%
9,CC(=O)c1ccc(S(=O)(=O)N(C)CCCC(=O)N(C)Cc2ccccc2F)cc1,-0.62%
10,CCCCOC(=O)c1ccc(NC(c2ccc(C)cc2)P(=O)(OC)OC)cc1 (centres undefined),8.39%
11,O=S(=O)(Nc1ccc(OC(F)(F)F)cc1)c1cccc2nonc12,3.29%
12,CCC(=O)c1ccc(N2CCN(C(=O)c3cc([N+](=O)[O-])ccc3F)CC2)c(F)c1,17.6%
13,C[C@H](CO)N1C[C@H](C)[C@@H](CN(C)S(=O)(=O)c2ccc(F)cc2)OCc2cnnn2CCCC1=O,-6.37%
14,CN1CCN(C(=O)N2c3ccccc3CCc3ccccc32)CC1,98.8% (active)
15,COc1cc(OC)cc(-c2c(C#Cc3ccsc3)c3cc(-c4ccc(OC)cc4F)ccc3n2C)c1,8.22%
16,c1ccc2cc3[nH]c(CN4CCCCC4)nc3cc2c1,7.88%
17,COc1ccc(NC(=O)CN2C(=O)CSc3ccc(S(=O)(=O)N4CCC(C)CC4)cc32)cc1,-4.66%
18,CCCCN(C(=O)C(CCSC)N1C(=O)c2ccccc2C1=O)c1c(N)n(CCC)c(=O)[nH]c1=O (centres undefined),-3.24%
19,CCCOCC(O)CC(CC)C(=O)NNC(=S)Nc1ccccc1 (centres undefined),-7.7%
20,S=C(Nc1ccc(Br)cc1)NC1CCN(Cc2ccccc2)CC1,-2.81%
21,Cc1ccc2cc(CCNC(=O)c3ccc4c(c3)OCO4)c(=O)[nH]c2c1,-4.27%
22,Cc1ccc(C(=O)NCC(c2cccs2)N(C)C)cc1S(=O)(=O)N1CCOCC1 (centres undefined),4.49%
23,Cc1cccc(C)c1NC(=O)C(c1ccc(C(F)(F)F)cc1)n1c(=O)c(-c2ccco2)nc2ccccc21 (centres undefined),-5.75%
24,COC(C[C@H](O)CC(=O)COCc1ccccc1)OC,2.21%

row,Compound,inhibition
1,O=C(COc1ccc(F)cc1Br)NCC1COc2ccccc2O1 (centres undefined),-3.52%
2,Cc1cccc(NS(=O)(=O)c2ccc(C)c(C(=O)NCC(c3ccccc3)N(C)C)c2)c1 (centres undefined),5.12%
3,CCOC(=O)c1ccc(N/C(=N/S(=O)(=O)c2ccccc2)c2ccccc2)cc1,-3.7%
4,COc1ccc(S(=O)(=O)N(C)CC(=O)NCCCN2CCOCC2)cc1Cl,8.37%
5,COc1cc(NC(=O)c2ccccc2NS(=O)(=O)c2ccc(Cl)s2)cc(OC)c1,14.3%
6,CC(C)C[C@H](NC(=O)N1CCn2c1nc1ccccc12)C(=O)NC1CC1,0.78%
7,COc1ccc(-c2cc(C(=O)N(C)Cc3ccc(OC)c(OC)c3OC)c3ccccc3n2)cc1OC,29.8% (active)
8,c1ccc(COc2ccccc2CNCc2cccnc2)cc1,6.7%
9,CC(C)c1ccc(C=NNc2ccc([N+](=O)[O-])cn2)cc1,27.5% (active)
10,CCC(C)C(NC(=O)C1CCC(=O)N1C(=O)OCc1ccccc1)C(=O)NC(C(=O)N1CCCC1C(N)=O)C(C)CC (centres undefined),5.74%
11,CCOC(=O)c1c(S(=O)(=O)Nc2ccc(CN3CCC(C)CC3)cc2)c(C)n(C)c1C,0.52%
12,O=C1NC[C@H](Cc2ccc(O)cc2)N(C[C@@H]2CCCN2C[C@H](Cc2ccccc2)N2C[C@H](Cc3ccccc3)N(CC3CCCCC3)C(=O)C2=O)C1=O,-4.87%
13,CC(C)C(=O)Nc1ccc2c3c(cccc13)CC2,-8.88%
14,CCC(C(=O)OCCN(CC)CC)c1ccccc1 (centres undefined),67.6% (active)
15,CCCNC(=O)NCc1ccc(N2CCCC2=O)cc1,-1.94%
16,COn1c(=O)c(=O)n(OC)c2ccccc21,6.69%
17,CCCCCCC(O)(CCN1CCCCC1)c1ccccc1 (centres undefined),97.8% (active)
18,COc1ccc(NC(=O)/C(Cl)=C(/Cl)S(=O)Cc2ccc(C)cc2)cn1 (centres undefined),34.9% (active)
19,COc1ccc(CN(C)C(=O)Cc2c[nH]c3ccccc23)c(OC)c1OC,1.21%
20,Fc1ccc(COc2cccc(-c3n[nH]c(=S)o3)c2)cc1,8.85%
21,CC(C)c1nnc(NC(=O)C2CCCN2S(=O)(=O)c2ccc(Cl)cc2)s1 (centres undefined),-0.86%
22,Cc1cc(C(F)(F)F)nn1CC(=O)N1CCCC1,-0.38%
23,Cc1cccc2cc3c(N)c(C(=O)N4CCCc5ccccc54)sc3nc12,28.3% (active)
24,N#Cc1ccc(OCCN2C(=O)NC3(CCSC3)C2=O)cc1 (centres undefined),-5.81%

row,Compound,inhibition
1,CCOc1ccc(C(C)=O)cc1CSc1nnc(-c2ccncc2)n1CCOC,12%
2,CCC(C(=O)Nc1ccc(C(C)C)cc1)c1ccccc1 (centres undefined),19.2%
3,O=S(=O)(Nc1ccccc1)c1ccc(NS(=O)(=O)c2cccs2)cc1,3.98%
4,COc1ccc(S(=O)(=O)NCCCCOc2ccc(Cl)cc2)cc1,32.2% (active)
5,Cc1cc(NS(=O)(=O)c2ccc(NC(=O)c3cccc(OC(F)F)c3)cc2)nc(C)n1,-2.8%
6,O=C(Cc1ccc(S(=O)(=O)N2CCOCC2)s1)N1CCN(c2ccc(C(F)(F)F)cc2[N+](=O)[O-])CC1,17.4%
7,CC1=C(C(N)=O)C(c2sccc2C)n2nnnc2N1 (centres undefined),-6.06%
8,C[C@@H]1CC[C@@]2(OC1)O[C@H]1C[C@H]3[C@@H]4CC=C5C[C@@H](O)[C@H](O)C[C@]5(C)C4CC[C@]3(C)[C@H]1[C@@H]2C (some centres undefined),-3.19%
9,CCN1CCN(c2ccc([N+](=O)[O-])cc2C(=O)c2ccc(Cl)cc2)CC1,78.8% (active)
10,CC(C)CN(C(=O)CSc1ncnc2sccc12)C1CCS(=O)(=O)C1 (centres undefined),1.5%
11,Cc1c(-c2ccccc2)nc(N)c(C#N)c1-c1cccs1,8.1%
12,COCCn1nnnc1C(c1ccccc1Cl)N1CCN(c2ccccc2OC)CC1 (centres undefined),-11.5%
13,O=C(CSc1nn(-c2ccc(F)cc2)c(=S)s1)NC1CCS(=O)(=O)C1 (centres undefined),2.55%
14,CC(NC(=O)c1ccc(Cl)cc1)C(=O)N1CCCCC1 (centres undefined),-2.56%
15,COC(=O)[C@@]12C[C@@H](CC(=O)N3CCCCC3)C(=O)N(Cc3ccc4c(c3)OCO4)C1=CCC(C)(C)C2,-4.41%
16,CC(=O)c1c(N2CCOCC2)nc(=S)n(Cc2ccccc2)c1C,10%
17,CCN1C(=O)CS/C1=N\c1nccs1,-0.1%
18,Cc1cn([C@H]2C[C@H](O)[C@@H](/C=C/C(=O)NCCCc3ccccc3)O2)c(=O)[nH]c1=O,6.27%
19,CN(Cc1ccc(CNC[C@H]2O[C@@H](n3cnc4c(N)ncnc43)[C@H](O)[C@@H]2O)o1)S(C)(=O)=O,-3.06%
20,O=C(OCc1nnc(-c2ccccc2)o1)c1ccc2c(c1)C(=O)N(CCc1ccccc1)C2=O,5.45%
21,c1ccc(C(=NNc2nc3ccccc3s2)c2ccccn2)cc1,53.7% (active)
22,O=[N+]([O-])c1c(NCCO)cc(Sc2nc3ccccc3s2)c2nonc12,29.2% (active)
23,O=C(Nc1ccc(Cl)cn1)Nc1cccs1,31.8% (active)
24,N#Cc1ccc(COC(=O)Cn2nnc(-c3ccccc3)n2)cc1,1.41%

row,Compound,inhibition
1,CC(=O)OCCC(C)C,6.5%
2,CC1C(=O)NC(=O)C1c1ccccc1 (centres undefined),5.64%
3,N#C/C(=C/c1ccc(N2CCCCC2)o1)C(=O)NCCc1c[nH]c2ccccc12,31.6% (active)
4,Cc1cc(Br)ccc1NC(=O)c1sc2ncn(CC(=O)N3CCN(c4ccccn4)CC3)c(=O)c2c1C,-9.8%
5,O=C(c1cncc(Br)c1)N1CCN(c2ccc([N+](=O)[O-])cc2)CC1,15.7%
6,Cc1ccc(C(C(=O)NCc2ccco2)N(CC2CCCO2)C(=O)Cn2nnc3ccccc32)cc1 (centres undefined),-3.06%
7,CN(C)CCOC(=O)C(c1ccccc1)C1(O)CCCC1 (centres undefined),98.1% (active)
8,Cc1c(C)c(C)c(S(=O)(=O)N2CCC3(CC2)OCCO3)c(C)c1C,5.79%
9,O=C(/C=C(O)/C=C/c1ccc(O)cc1)/C=C/c1ccc(O)cc1,54.8% (active)
10,CCC(=O)N1CCN=C1SCc1ccc(F)cc1,5.93%
11,N#CCCN(C(=S)Nc1ccc(Cl)c(Cl)c1)C1CCCCC1,24.6%
12,CC(=O)NC(c1cccs1)c1cc(Br)c2cccnc2c1O (centres undefined),-3.57%
13,Cc1ccc(NC(=O)c2ccc(Oc3ncccn3)cc2)cc1,9.93%
14,O=C(CNC1CCCCC1)NCC1(c2ccccc2)CCCC1,27.1% (active)
15,CC/C(=C\c1ccc(Cl)cc1)c1ccncc1,4.13%
16,COc1ccc(S(=O)(=O)N2CCCC(C(=O)N3CCN(C)CC3)C2)cc1C (centres undefined),10.1%
17,COc1ccccc1NS(=O)(=O)c1ccc(C)c(C(=O)NCC(c2ccco2)N(C)C)c1 (centres undefined),6.64%
18,CCOc1ccc(Br)cc1S(=O)(=O)N1CCC(C(=O)O)CC1,10.7%
19,COc1cc(C(=O)NCc2ccc(-n3cccc3)cc2)cc(OC)c1OC,21.1%
20,CCCCCCCCCCOC(=O)Cn1c(COc2cccc(OC)c2)[n+](C)c2ccccc21,31% (active)
21,CCN(CC(=O)Nc1ccccc1C(=O)NC1CC1)Cc1cccs1,-5.91%
22,FC(F)Oc1ccccc1NC(=S)Nc1cccc(Cl)c1Cl,-7.36%
